A short description of assay [1]: Validation screen for small molecules that induce genotoxicity in human embryonic kidney (HEK293T) cells expressing luciferase-tagged ELG1 (AID 493106). The method, boiled down: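 HEK293T cells expressing luciferase-tagged ELG1 were exposed to compound or DMSO vehicle for 16 hr at 37 °C, 5% CO2. Genotoxic stress raises ELG1 levels, so increased luciferase signal after ONE-Glo addition and 30 min at room temperature marks hits.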

For assay [2], the target named is Thyrotropin-releasing hormone receptor (Homo sapiens) (UniProt P34981). The experiment in a line: qHTS for Small Molecule Agonists and Allosteric Enhancers of Human TRH Receptor: Validation Screen for Agonists (AID 493127;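 active = calcium activation more than 3 SD above the typical response in the agonist read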;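 note: intracellular calcium rise by fluo-8 fluorescence before TRH EC20 addition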). The note with it: TRH receptor agonist cell assay; at 2 µM; stronger effect = higher value. An outline of the steps:
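TRHR-expressing cells were plated overnight in serum-containing medium, then loaded with fluo-8 calcium dye at room temperature for 30 min–1.5 h. After a 10 s baseline, compound was pin-transferred and calcium fluorescence (ex 480/em 530) read kinetically for agonist response.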
On the technique in general: Quantitative high-throughput screening tests each substance at several concentrations.

Assay [3] in a line: qHTS for Inhibitors of Cell Surface uPA Generation: Validation Assay (AID 493164).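 Note: RAW 264.7 macrophage cells exposed to compound for 18 h.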 An outline of the steps:
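RAW 264.7, 4000 cells/well, o/n plating; cpd 7-pt 1:5 dilution 2.45 nM–38.3 uM final; 18 h, 37 C/5% CO2; ATP-Lite, 5 s luminescence exposure.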

The target in assay [4] is Galactokinase (Homo sapiens) (UniProt P51570). The experiment in a line: qHTS Validation Assay for Inhibitors of Human Galactokinase (GALK) (AID 493189). An outline of the steps:
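Luminescence from leftover ATP (Kinase-Glo Plus, 10 min) served as read-out after a 1 h room-temperature reaction of 5 nM GALK, 100 uM galactose and 35 uM ATP at pH8.0.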

Assay [5] is described as follows: Validation screen for small molecules that induce DNA re-replication in SW480 colon adenocarcinoma cells (AID 504364). An outline of the steps: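 SW480 cells seeded at 250 per well were exposed to compound or DMSO for 48 hr at 37 C, 5% CO2, then stained with Hoechst for 40 min. DNA content per nucleus was imaged (405 nm ex, 500-530 nm em).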
The target of assay [6] is Peptidyl-prolyl cis-trans isomerase NIMA-interacting 1 (Homo sapiens) (UniProt Q13526). The experiment in a line: qHTS Validation Assay to Find Inhibitors of Pin1 (AID 504536; active = well fitted inhibition curve with a large enough effect in the polarisation, with a control signal flat, not every such curve was filed as active; the % refers to the polarisation). An outline of the steps: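 Fluorescence polarization competition: compounds (titration) displace HiFluor-488-labeled Pin1-1b peptide from Pin1 (0.3 uM final) in pH 7.5 HEPES buffer with DTT, 10 min at room temperature; %Activity normalized to no-enzyme wells, curves fitted.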

In assay [7] the target is phosphoglycerate mutase (Leishmania major) (UniProt Q4Q090). Kind of assay: qHTS Validation Assay to Find Inhibitors of Phosphoglycerate Mutase (AID 504548). Note: series mostly up to about 58 µM. The method, boiled down: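 Lm PGAM 1.25nM final; 100 mM TEA pH 7.6, 5 mM MgCl2, 0.01% Tween-20; 45 min RT; Kinase-GloPlus, 10 min; end-point luminescence. Enzyme-free wells as negative controls.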
Assay [8] addresses Ubiquitin carboxyl-terminal hydrolase 1 (Homo sapiens) (UniProt O94782). The experiment in a line: Inhibitors of USP1/UAF1: Pilot qHTS (AID 504865).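 Note: rhodamine fluorescence freed from ubiquitin-rhodamine substrate followed over time; top concentration of the series differs between compounds; nearly all actives have a fitted effect of over 35% in size.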 The method, boiled down: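 1nM USP1/UAF1 + cpd, 15 min RT; start w/ Ub-Rho 150nM final; kinetic FL 480/540 nm, 6 reads q60 s. Buffer 50mM HEPES pH 7.8, 0.5mM EDTA, 1mM TCEP, 0.01% Tween-20, 0.1 mg/ml BSA.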
Assay [9] is described as follows: qHTS for Inhibitors of ATXN expression: Validation of Cytotoxic Assay (AID 588349). The method, boiled down: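 HEK293 cells were dosed with titrated compounds for 72 hr at 37 degrees C. Viability was read by CellTiter Glo luminescence, with intracellular ATP as the marker of cell survival.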
Assay [10] is described as follows: qHTS for Inhibitors of ATXN expression: Validation (AID 588378). Note: series mostly up to about 57 µM; nearly all actives have a fitted effect of over 75% in size. The method, boiled down: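 Cells: HEK293-ATXN2-FFLuc, phenol-red free DMEM, 2 h attachment. Compound pin-transfer, 24 h, 37 degrees C, 5% CO2. CellTiter-Fluor 30 min, Ex405/Em525; Bright-Glo 5 min, luminescence 2 s exposure.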
Assay [11] addresses DNA dC->dU-editing enzyme APOBEC-3G (Homo sapiens) (UniProt Q9HC16). Kind of assay: qHTS for inhibitors of Vif-A3G interactions: Validation (AID 588379). The method, boiled down:
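HeLa cells stably expressing Vif and A3G-eYFP, 700 cells/well, incubated overnight at 37 deg C, then exposed to compound overnight at 37 deg C. Inhibition of Vif-mediated degradation read as increased yellow fluorescence (Ex 488/Em 500-530) by laser-scanning cytometry.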

Assay [12] concerns the target Glucocorticoid receptor (Homo sapiens) (UniProt P04150). Kind of assay: qHTS assay for small molecule antagonists of glucocorticoid receptor signaling (AID 588533; active = well fitted inhibition curve with a large enough effect in the signal ratio, with a control signal flat, not every such curve was filed as active; the % refers to the signal ratio;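 note: cells stimulated with 2 nM dexamethasone as agonist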). An outline of the steps:
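Antagonist-mode qHTS: compound titrations added to GRE-bla HeLa cells, then dexamethasone 2 nM final; 18 h, 37 C. CCF4 FRET fluorescence normalized to dexamethasone and DMSO; IC50 from Hill fit.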

The nature of assay [13]: qHTS assay for small molecule antagonists of peroxisome proliferator-activated receptor delta signaling (AID 588535; active = well fitted inhibition curve with a large enough effect in the signal ratio, with a control signal flat, not every such curve was filed as active; the % refers to the signal ratio;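 for max response: cells co-treated with a PPAR-delta agonist as stimulator during compound exposure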). The note with it: HEK293T PPARd-UAS-bla, beta-lactamase FRET ratio, 18 h; 460 nm channel. An outline of the steps: (§1)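 GeneBLAzer PPAR-delta-UAS-bla HEK293T cells in medium with 2% charcoal/dextran FBS were preincubated 5 hrs at 37 C, then given compounds, incubated 18 hrs at 37 C, and read by CCF4 beta-lactamase fluorescence; IC50 from Hill fits.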

Assay [14] addresses Peroxisome proliferator-activated receptor delta (Homo sapiens) (UniProt Q03181). The assay is described as above. An outline of the steps: as §1
The nature of assay [15]: Nrf2 qHTS screen for inhibitors: Validation (AID 493153; active = well fitted inhibition curve with a large enough effect in the main read-out, with a control signal flat, not every such curve was filed as active). The note with it: Potency: luciferase luminescence; viability change: measured here: cytotoxicity max response. The method, boiled down:
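A549 cells carrying an ARE-driven firefly luciferase reporter, in 5% FBS OPTI-MEM, were treated with compounds in concentration-response for 18-24 h at 37°C. Viability was read by CellTiter-Fluor fluorescence, then Nrf2 activity by luciferase luminescence.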

SMILES strings stand for the structures. Records with an inconclusive call do not appear. Where a call stands in place of a potency, no number is given. Activity calls are given as the source filed them. Unless noted, calls come from the whole dose curve; as a rule, active = well fitted curve in the direction sought with a large enough effect; inconclusive = small, poorly fitted or top-dose-only effect, or another doubt; inactive = no such curve, though single readings can be large; an effect the other way counts as inactive or inconclusive.

phosphoglycerate mutase (Leishmania major), sequence (Q4Q090 1-553): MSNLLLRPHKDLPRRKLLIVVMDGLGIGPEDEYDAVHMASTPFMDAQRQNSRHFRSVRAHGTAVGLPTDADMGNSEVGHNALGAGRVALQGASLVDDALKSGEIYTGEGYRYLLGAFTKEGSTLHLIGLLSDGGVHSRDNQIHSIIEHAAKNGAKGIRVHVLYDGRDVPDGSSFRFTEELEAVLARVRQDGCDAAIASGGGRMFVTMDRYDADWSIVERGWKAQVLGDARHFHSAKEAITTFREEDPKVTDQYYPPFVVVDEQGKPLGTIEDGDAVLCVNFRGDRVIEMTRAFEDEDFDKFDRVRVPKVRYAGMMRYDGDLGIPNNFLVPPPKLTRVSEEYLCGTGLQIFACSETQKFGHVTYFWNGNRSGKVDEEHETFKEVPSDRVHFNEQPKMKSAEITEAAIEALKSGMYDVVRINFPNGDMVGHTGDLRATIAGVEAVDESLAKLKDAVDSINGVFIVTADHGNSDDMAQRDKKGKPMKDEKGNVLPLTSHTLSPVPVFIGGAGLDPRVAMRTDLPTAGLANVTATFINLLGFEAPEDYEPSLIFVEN
Peptidyl-prolyl cis-trans isomerase NIMA-interacting 1 (Homo sapiens), sequence (Q13526 whole entry, looked up): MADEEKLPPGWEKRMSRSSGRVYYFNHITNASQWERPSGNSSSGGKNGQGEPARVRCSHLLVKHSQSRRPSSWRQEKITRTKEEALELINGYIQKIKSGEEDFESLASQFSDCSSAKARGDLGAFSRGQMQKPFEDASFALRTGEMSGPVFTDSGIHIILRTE
Thyrotropin-releasing hormone receptor (Homo sapiens), sequence (P34981 whole entry, looked up): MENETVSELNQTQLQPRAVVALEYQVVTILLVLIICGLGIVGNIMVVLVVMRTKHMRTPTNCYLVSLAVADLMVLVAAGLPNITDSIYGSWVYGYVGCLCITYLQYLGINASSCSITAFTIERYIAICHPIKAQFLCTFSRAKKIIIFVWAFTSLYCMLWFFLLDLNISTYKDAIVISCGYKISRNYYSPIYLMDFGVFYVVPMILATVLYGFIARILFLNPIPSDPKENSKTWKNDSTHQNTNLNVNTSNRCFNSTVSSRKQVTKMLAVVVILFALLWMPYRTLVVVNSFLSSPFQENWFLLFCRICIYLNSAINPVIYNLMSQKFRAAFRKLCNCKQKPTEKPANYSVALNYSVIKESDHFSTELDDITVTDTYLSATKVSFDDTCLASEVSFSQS
Galactokinase (Homo sapiens), sequence (P51570 whole entry, looked up): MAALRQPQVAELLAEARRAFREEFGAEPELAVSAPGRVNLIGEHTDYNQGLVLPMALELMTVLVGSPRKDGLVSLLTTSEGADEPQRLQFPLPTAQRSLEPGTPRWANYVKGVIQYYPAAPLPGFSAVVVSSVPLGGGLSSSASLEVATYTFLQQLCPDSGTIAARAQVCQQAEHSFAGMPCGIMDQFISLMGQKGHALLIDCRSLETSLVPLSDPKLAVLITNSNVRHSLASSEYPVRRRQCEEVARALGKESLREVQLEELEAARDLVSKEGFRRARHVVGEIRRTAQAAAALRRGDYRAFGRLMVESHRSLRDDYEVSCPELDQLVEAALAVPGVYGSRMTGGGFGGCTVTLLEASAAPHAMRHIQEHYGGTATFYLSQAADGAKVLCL
Ubiquitin carboxyl-terminal hydrolase 1 (Homo sapiens), sequence (O94782 whole entry, looked up): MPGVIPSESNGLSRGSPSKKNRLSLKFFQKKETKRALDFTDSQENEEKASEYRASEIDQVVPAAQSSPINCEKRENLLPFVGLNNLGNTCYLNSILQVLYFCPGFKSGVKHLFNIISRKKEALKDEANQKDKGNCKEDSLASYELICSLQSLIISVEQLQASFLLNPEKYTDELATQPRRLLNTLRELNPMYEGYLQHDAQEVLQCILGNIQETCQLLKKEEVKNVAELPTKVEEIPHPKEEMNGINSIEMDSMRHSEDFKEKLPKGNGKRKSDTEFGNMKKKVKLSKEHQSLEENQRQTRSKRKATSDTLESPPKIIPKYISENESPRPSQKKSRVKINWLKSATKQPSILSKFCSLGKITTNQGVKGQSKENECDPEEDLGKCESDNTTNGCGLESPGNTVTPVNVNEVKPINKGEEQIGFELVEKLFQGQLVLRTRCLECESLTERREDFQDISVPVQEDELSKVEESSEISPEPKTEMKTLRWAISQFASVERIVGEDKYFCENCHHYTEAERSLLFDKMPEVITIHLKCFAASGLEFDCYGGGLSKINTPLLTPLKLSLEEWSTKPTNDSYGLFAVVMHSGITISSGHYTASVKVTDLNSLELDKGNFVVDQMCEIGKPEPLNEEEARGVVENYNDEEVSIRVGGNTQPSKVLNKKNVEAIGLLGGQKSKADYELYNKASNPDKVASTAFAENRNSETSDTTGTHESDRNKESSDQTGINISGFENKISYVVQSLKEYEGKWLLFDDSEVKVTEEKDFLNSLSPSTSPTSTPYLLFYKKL
Peroxisome proliferator-activated receptor delta (Homo sapiens), sequence (Q03181 whole entry, looked up): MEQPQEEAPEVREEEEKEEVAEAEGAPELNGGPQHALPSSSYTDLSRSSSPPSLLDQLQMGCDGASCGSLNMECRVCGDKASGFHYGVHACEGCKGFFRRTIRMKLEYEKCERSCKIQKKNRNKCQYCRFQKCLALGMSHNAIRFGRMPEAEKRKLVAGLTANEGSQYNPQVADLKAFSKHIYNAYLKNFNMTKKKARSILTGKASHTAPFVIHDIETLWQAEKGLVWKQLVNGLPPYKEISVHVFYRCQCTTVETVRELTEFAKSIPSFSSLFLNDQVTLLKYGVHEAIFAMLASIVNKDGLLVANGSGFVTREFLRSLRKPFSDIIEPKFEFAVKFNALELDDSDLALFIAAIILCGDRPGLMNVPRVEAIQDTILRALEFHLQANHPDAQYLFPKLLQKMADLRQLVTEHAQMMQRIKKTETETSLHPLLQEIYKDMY
DNA dC->dU-editing enzyme APOBEC-3G (Homo sapiens), sequence (Q9HC16 whole entry, looked up): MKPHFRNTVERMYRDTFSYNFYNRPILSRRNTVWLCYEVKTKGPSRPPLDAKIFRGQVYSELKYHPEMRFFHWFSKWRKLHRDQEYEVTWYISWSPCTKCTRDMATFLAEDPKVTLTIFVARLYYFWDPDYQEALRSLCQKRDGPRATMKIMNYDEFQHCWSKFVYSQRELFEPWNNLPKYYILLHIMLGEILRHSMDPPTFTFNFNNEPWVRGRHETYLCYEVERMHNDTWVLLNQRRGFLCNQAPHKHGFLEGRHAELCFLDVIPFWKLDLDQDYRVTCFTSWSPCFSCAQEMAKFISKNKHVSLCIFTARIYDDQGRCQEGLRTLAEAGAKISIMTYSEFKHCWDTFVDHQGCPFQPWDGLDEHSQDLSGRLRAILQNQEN
Glucocorticoid receptor (Homo sapiens), sequence (P04150 whole entry, looked up): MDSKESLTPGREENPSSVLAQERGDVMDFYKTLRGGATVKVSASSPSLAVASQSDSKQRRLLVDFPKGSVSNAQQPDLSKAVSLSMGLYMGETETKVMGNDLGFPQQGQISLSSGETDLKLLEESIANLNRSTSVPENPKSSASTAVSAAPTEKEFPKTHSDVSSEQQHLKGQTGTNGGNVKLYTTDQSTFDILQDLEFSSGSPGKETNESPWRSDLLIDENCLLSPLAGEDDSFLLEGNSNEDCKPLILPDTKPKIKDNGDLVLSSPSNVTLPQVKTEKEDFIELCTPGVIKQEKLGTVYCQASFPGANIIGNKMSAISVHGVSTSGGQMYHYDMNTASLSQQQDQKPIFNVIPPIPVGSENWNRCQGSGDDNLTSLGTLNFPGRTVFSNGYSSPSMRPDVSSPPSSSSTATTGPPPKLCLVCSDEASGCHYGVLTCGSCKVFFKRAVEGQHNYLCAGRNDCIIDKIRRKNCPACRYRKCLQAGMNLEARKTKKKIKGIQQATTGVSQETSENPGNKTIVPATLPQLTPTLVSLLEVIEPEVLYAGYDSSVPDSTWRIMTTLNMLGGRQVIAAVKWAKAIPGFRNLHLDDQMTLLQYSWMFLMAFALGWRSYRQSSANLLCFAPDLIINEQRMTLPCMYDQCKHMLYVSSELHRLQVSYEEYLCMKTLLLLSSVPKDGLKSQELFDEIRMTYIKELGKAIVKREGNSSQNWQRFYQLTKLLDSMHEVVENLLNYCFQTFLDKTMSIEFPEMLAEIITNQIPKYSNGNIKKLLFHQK

In the case of `COc1cc2ncnc(Nc3cccc(Cl)c3)c2cc1OC`, the compound was called inactive in assay [1], in assay [3], in [4], in assay [5], in assay [6] and in assay [7]. Besides, in assay [11], the compound was classed as inactive. In assay [2], the activation is -6.5% (inactive). The Potency entry in assay [8], in assay [9] and in assay [10] was “inactive” in each case.

For `CN1CCCC(n2nc(Cc3ccc(Cl)cc3)c3ccccc3c2=O)CC1` (stereo not given), in [8], the Potency result is “inactive”.

As for `Nc1nc(N)c2nc(CNc3ccc(C(=O)NC(CCC(=O)O)C(=O)O)cc3)cnc2n1` (stereo not given), the activation in [2] was 1% (inactive). Moreover, the result in assay [3], in assay [4], in assay [5], in assay [7], in [12] and in assay [14] was inactive. Moreover, the Potency entry in [9] and in assay [10] was “inactive” each time. For the same compound, in [13], the max response came out at 44.5%.

`CC(C)NCC(O)c1ccc(NS(C)(=O)=O)cc1` (stereo not given): the result in [1], in assay [3], in [4], in assay [5], in assay [6] and in [7] was inactive. For the same compound, the activation in [2] was 0.875% (inactive). For the same compound, the Potency entry in [15], in assay [8], in assay [9] and in [10] was “inactive” in each case. In addition, the viability change in [15] is -6.97%.

On to `NC(=O)c1ccc2[nH]ccc2c1`, for which the compound was called inactive in assay [1], in [3], in [6] and in [7]. For the same compound, the Potency entry in assay [15], in assay [8], in assay [9] and in [10] was “inactive” in each case. In [15], the viability change is -7.5%.

In the case of `COC(=O)Nc1nc2ccc(S(=O)c3ccccc3)cc2[nH]1` (stereo not given), the Potency entry in [8] is “inactive”.

As for `CC(C)(C)C(=O)OCOP(=O)(COCCn1cnc2c(N)ncnc21)OCOC(=O)C(C)(C)C`, in assay [8], the Potency entry is “inactive”.

Turning to `CCCN[C@H]1CCc2nc(N)sc2C1`, the Potency entry in assay [8] was “inactive”.

Consider `Oc1c(Cl)cc(Cl)c2cccnc12`, for which the Potency entry in assay [8] is “inactive”.

Take `O=NN(CCCl)C(=O)NC1CCCCC1`: the Potency result in assay [8] is “inactive”.

On to `COc1cnc(NS(=O)(=O)c2ccc(N)cc2)nc1`, for which the Potency entry in [8] was “inactive”.

Consider `Nc1nc(=S)c2[nH]cnc2[nH]1`, for which, in [8], the Potency entry is “inactive”.

Consider `COc1ncnc(NS(=O)(=O)c2ccc(N)cc2)c1OC`, for which the Potency result in assay [8] was “inactive”.

Regarding `CNS(=O)(=O)Cc1ccc2[nH]cc(CCN(C)C)c2c1`, in [8], the Potency result was “inactive”.

Regarding `CCOCC(O)COc1ccc(NC(=O)CC[S+](C)C)cc1` (stereo not given), the Potency result in [8] is “inactive”.

Take `Cc1cccc(Nc2ccncc2S(=O)(=O)NC(=O)NC(C)C)c1`: the Potency result in assay [8] is “inactive”.

For the compound `CN(Cc1cc(Br)cc(Br)c1N)C1CCCCC1`, the Potency result in assay [8] is “inactive”.

`Nc1ccc(S(=O)(=O)Nc2ccccn2)cc1`: the Potency entry in assay [8] was “inactive”.

In the case of `CN(C)CCc1c[nH]c2ccc(CS(=O)(=O)N3CCCC3)cc12`, in [8], the Potency entry was “inactive”.

For the compound `CC(C)(Sc1cc(C(C)(C)C)c(O)c(C(C)(C)C)c1)Sc1cc(C(C)(C)C)c(O)c(C(C)(C)C)c1`, the Potency result in assay [8] is “inactive”.

Take `Nc1[nH]c(=O)ncc1F`: in assay [8], the Potency result is “inactive”.

As to `O=c1cc(O)c(Cl)c[nH]1`, the Potency result in assay [8] is “inactive”.

Consider `CC(N)C12CC3CC(CC(C3)C1)C2` (stereo not given), for which, in assay [8], the Potency result is “inactive”.

For `COc1ccc2c(c1)c(CC(=O)OCC(=O)O)c(C)n2C(=O)c1ccc(Cl)cc1`, in assay [8], the Potency entry is “inactive”.

In the case of `CNC1CCCN(c2c(F)cc3c(=O)c(C(=O)O)cn(C4CC4)c3c2OC)C1` (stereo not given), the Potency entry in assay [8] is “inactive”.

Regarding `CC(C)Cn1cnc2c(N)nc3ccccc3c21`, the Potency entry in assay [8] was “inactive”.

In the case of `N[C@@H](C(=O)N[C@@H]1C(=O)N2C(C(=O)O)=C(Cl)CS[C@H]12)c1ccccc1`, the Potency result in assay [8] was “inactive”.

For the compound `CCOc1cc(N)c(Cl)cc1C(=O)NCC1CN(Cc2ccc(F)cc2)CCO1` (stereo not given), in [8], the Potency entry was “inactive”.

For `CN1CCN(c2c(F)cc3c(=O)c(C(=O)O)cn(CCF)c3c2F)CC1`, in assay [8], the Potency result is “inactive”.

On to `CNCC[C@H](Oc1cccc2ccccc12)c1cccs1`, for which the Potency entry in assay [8] is “inactive”.

For `CCOC(=O)[C@H](CCc1ccccc1)N[C@H]1CS[C@H](c2cccs2)CN(CC(=O)O)C1=O`, the Potency entry in [8] is “inactive”.

In the case of `COc1c(N2CCNC(C)C2)c(F)cc2c(=O)c(C(=O)O)cn(C3CC3)c12` (stereo not given), the Potency result in assay [8] was “inactive”.
